Measurements: PubChem BioAssay (NCATS)
A number with no mark means an inactive call. Records with an inconclusive call do not appear. The source made the active and inactive calls. Unless noted, the call rests on the fitted dose curve; in most records, active means well fitted curve in either direction with a large enough effect (not every such curve was filed as active); inconclusive means small, poorly fitted or top-dose-only effect, or another doubt; inactive means flat fitted curve, though single readings scatter.

Columns and labels:
[1] = molecular target: Lysosomal acid glucosylceramidase (Homo sapiens) (UniProt P04062); assay: Glucocerebrosidase-p2 (AID 348; in the data active means potency below about 10 µM; further: potency means the concentration at half of the fitted maximal effect); conditions: purified GBA, blue fluorogenic substrate, 40 min
Sequence of Lysosomal acid glucosylceramidase (Homo sapiens) (P04062 whole entry, looked up): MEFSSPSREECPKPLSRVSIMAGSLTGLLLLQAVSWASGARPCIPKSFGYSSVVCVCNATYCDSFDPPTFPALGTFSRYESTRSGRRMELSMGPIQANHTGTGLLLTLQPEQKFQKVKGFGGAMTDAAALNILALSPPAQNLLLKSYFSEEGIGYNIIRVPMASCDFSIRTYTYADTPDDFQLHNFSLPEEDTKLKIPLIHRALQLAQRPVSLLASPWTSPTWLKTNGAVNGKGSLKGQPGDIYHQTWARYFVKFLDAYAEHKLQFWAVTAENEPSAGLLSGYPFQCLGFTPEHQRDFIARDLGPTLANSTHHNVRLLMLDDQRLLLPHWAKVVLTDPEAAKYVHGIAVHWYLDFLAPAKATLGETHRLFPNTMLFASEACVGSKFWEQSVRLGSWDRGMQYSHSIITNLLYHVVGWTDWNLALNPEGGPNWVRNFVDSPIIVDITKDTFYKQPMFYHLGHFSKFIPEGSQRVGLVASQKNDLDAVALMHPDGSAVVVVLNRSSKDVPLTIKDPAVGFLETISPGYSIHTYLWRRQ
How it was run: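 Compounds titrated from 0.6 nM upwards against 0.2 nM enzyme in pH 5.9 citric acid/KH2PO4, taurocholate, tween-20; blue fluorogenic substrate 80 uM, 40 min room temperature, stopped and read Ex 365/Em 440 for AC50.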

[2] = AP1 Signaling Pathway (AID 357); conditions: ME-180 AP-1-bla reporter, EGF-induced, beta-lactamase ratio, 5 h; at 7.69 µM (top of the series) unless noted; further: on the % scale 0 is the no-effect control and ±100 the full control effect
How it was run: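 Titration-series screen for positive or negative modulators of EC50 EGF-induced signaling in ME-180 cells carrying an AP-1-driven beta-lactamase reporter. After 5 hours at 37 degrees Celsius, CCF4 460nm/530nm emission ratio gave %Activity; AC50 values derived.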

[3] = NFAT Signaling Pathway (AID 444); conditions: Jurkat NFAT-bla M1, carbachol, beta-lactamase ratio, 5 h; at 7.69 µM (top of the series) unless noted;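 further: carbachol stimulus at about its EC50 of 1 µM final; on the % scale 0 is the no-effect control and ±100 the full control effect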
How it was run: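 Jurkat cells with NFAT-driven β-lactamase reporter and co-expressed M1 receptor, stimulated with carbachol (final 1 uM, ~EC50), compound titration, 5 h at 37 °C. CCF4 loaded 1 h at RT; 460/530 nm ratio gave %activity and AC50.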

[4] = molecular target: Glucocorticoid receptor (Homo sapiens) (UniProt P04150); assay: GR-EFC Redistribution (AID 451; calls by dose curve; further: potency means the concentration at half of the fitted maximal effect); conditions: CHO-K1 GR-EFC translocation, beta-gal luminescence, 2 h
Sequence of Glucocorticoid receptor (Homo sapiens) (P04150 whole entry, looked up, the tested form may be a part): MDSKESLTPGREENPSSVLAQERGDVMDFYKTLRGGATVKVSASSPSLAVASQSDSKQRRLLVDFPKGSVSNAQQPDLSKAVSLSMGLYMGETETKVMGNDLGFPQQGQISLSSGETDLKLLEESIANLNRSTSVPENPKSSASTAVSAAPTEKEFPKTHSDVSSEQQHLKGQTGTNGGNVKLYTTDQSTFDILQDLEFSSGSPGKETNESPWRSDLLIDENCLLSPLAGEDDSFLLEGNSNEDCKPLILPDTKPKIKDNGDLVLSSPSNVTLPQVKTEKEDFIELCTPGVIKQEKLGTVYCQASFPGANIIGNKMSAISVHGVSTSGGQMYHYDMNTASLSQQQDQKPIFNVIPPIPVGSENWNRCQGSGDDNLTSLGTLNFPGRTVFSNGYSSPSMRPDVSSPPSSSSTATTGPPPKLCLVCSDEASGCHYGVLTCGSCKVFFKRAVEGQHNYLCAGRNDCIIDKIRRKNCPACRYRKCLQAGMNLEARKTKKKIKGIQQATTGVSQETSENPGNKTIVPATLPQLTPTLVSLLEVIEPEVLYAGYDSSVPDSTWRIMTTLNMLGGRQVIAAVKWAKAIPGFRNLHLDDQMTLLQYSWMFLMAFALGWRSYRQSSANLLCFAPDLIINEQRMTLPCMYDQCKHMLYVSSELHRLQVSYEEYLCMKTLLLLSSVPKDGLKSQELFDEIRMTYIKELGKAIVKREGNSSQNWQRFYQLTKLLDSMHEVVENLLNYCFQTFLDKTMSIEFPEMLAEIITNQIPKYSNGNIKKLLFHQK
How it was run: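 CHO-K1 cells expressing nuclear EA and GR-ED fragments of b-gal; compounds titrated up to 46 uM final, 2 h at 37 C. GR nuclear translocation read as complemented b-gal luminescence after 1 h RT detection.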

[5] = molecular target: Mitogen-activated protein kinase 10 (Mus musculus) (UniProt Q61831); assay: JNK3 AlphaScreen Assay (AID 530); conditions: JNK3 lysate, c-Jun phosphorylation; series mostly up to 57.1 µM;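 further: kinase came from lysate of stimulated human HepG2 cells; signal reports phosphorylation of biotinylated GST-cJun 1-79 at Ser73 with 10 µM ATP; on the % scale 0 is the no-effect control and ±100 the full control effect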
How it was run: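 Pre-activated (IL-1β/TNFα) JNK3 in HepG2 lysates phosphorylates biotin-GST-cJun(1-79), 10 uM ATP; anti-phospho-cJun(Ser73) AlphaScreen read at room temperature, pH 7.6 Tris buffer. Compounds pre-incubated 15 min as titrations.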

[6] = molecular target: 3',5'-cyclic-AMP phosphodiesterase 4B (Homo sapiens) (UniProt Q07343); assay: qHTS Assay for Inhibitors of PDE-IV (AID 607; active means well fitted activation curve with a large enough effect in the main read-out, with a control signal flat, not every such curve was filed as active; further: % of control where 0% means no effect); conditions: HEK293 ACTOne CNG channel cells, membrane potential fluorescence; series mostly up to 22.9 µM
Sequence of 3',5'-cyclic-AMP phosphodiesterase 4B (Homo sapiens) (Q07343 whole entry, looked up): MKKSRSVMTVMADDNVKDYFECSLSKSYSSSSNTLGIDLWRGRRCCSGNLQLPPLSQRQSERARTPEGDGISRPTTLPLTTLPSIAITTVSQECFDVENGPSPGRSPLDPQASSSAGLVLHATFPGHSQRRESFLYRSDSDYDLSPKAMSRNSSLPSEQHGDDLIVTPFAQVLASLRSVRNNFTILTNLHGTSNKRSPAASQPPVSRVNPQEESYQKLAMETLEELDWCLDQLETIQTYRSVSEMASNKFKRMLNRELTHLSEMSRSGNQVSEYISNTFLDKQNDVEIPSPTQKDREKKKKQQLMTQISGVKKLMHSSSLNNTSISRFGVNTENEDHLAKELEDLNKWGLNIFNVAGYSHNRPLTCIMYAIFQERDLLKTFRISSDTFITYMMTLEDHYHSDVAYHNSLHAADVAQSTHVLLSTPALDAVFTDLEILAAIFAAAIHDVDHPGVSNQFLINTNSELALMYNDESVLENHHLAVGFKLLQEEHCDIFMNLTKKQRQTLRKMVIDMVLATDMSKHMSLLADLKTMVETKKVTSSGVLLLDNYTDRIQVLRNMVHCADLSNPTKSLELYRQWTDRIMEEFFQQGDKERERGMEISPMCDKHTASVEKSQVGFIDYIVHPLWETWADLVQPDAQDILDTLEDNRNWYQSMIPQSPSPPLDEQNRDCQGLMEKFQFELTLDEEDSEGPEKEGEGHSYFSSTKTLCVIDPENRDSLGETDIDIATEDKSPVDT
How it was run: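 Cell-based read-out of cAMP via a modified cyclic nucleotide-gated channel and membrane potential dye (535/590 nm) in HEK293 cells expressing PDE4 endogenously. Compounds tested up to 22.9 uM final; 100 uM RO 20-1724 reference.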

[7] = molecular target: Cytochrome P450 3A4 (Homo sapiens) (UniProt P08684); assay: qHTS Assay for Inhibitors and Substrates of Cytochrome P450 3A4 (AID 884; active means well fitted curve in the direction sought with a large enough effect; an effect the other way counts as inactive or inconclusive; further: nearly all actives have a fitted effect of over 50% in size; further: potency means the concentration at half of the fitted maximal effect); conditions: recombinant CYP3A4, Luciferin-PPXE luminescence; series mostly up to 57.1 µM
Sequence of Cytochrome P450 3A4 (Homo sapiens) (P08684 whole entry, looked up): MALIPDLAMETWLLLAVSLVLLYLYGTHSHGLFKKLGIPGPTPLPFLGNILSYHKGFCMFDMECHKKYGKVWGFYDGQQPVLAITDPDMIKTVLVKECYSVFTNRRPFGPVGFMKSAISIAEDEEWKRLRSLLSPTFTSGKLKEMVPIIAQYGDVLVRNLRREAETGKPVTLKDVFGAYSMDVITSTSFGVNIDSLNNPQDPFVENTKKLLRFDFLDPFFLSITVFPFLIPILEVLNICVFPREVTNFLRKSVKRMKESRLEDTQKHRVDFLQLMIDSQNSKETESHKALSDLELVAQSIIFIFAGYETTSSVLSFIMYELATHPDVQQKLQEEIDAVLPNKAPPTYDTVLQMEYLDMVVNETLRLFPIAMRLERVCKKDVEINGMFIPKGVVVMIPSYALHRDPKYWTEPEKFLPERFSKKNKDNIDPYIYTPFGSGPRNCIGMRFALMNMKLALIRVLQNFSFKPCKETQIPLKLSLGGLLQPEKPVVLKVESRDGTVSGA
How it was run: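 20 nM human CYP3A4 with 25 uM Luciferin-PPXE (at KM) in 200 mM KPO4, preincubated 10 min with compound; NADPH regeneration started a 60 min RT reaction. Luciferin detected by luminescence, normalized to 57 uM ketoconazole as full inhibition.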

[8] = Primary qHTS for small molecule stabilizers of the endoplasmic reticulum resident proteome: Secreted ER Calcium Modulated Protein (SERCaMP) assay (AID 1508630; active means well fitted curve in the direction sought with a large enough effect; an effect the other way counts as inactive or inconclusive; further: on the % scale 0 is the no-effect control and ±100 the full control effect); conditions: SH-SY5Y GLuc-SERCaMP (Gaussia luciferase released on ER calcium loss) secretion, thapsigargin, luminescence; series mostly up to 38.4 µM
How it was run: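 GLuc-SERCaMP-expressing SH-SY5Y cells, pretreated 16 h with compound, are challenged with thapsigargin to empty ER calcium stores; after 4 h, coelenterazine is added directly to the medium and luminescence is imaged.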

[9] = Stat Signaling Pathway (AID 446); conditions: ME-180 SIE beta-lactamase reporter, IL-6 stimulated, 5 h; at 7.69 µM (top of the series) unless noted
How it was run: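 Reporter line: ME-180 cervical carcinoma, SIE-beta-lactamase. Treatment: compound with 40 pM IL-6, 5 hrs, 37 C, in low-serum OPTI-MEM with 10 mM HEPES pH 7.3. Detection: 460/530 nm fluorescence.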

[10] = molecular target: Glucocorticoid receptor (Homo sapiens) (UniProt P04150); assay: GR-GFP Redistribution (AID 450;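 active means compounds whose dose series gives a full or clear partial fitted curve of increased nuclear translocation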; further: potency means the concentration at half of the fitted maximal effect); conditions: U2OS GR-GFP nuclear translocation, laser cytometry, 2 h
[11] = Confirmation and Secondary Assay for Modulators of Hemoglobin Beta Chain Splicing at IVS2 654 locus (AID 910; active means well fitted curve in the direction sought with a large enough effect; an effect the other way counts as inactive or inconclusive;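 further: HeLa cells stably carrying EGFP split by mutant beta-globin IVS2-654 intron; % of control where 0% means no effect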); conditions: HeLa EGFP-654 splicing reporter, GFP fluorescence, 48 h; series mostly up to 38.3 µM
How it was run: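 HeLa cells stably expressing EGFP interrupted by β-globin IVS2-654 intron, seeded overnight in Opti-MEM/2% FCS, then treated 2 days at 37 °C. Restored splicing read as total peak GFP intensity per well by laser scanning cytometry (488 nm excitation, 500–520 nm emission); 500 nM antisense PNA as control.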

[12] = Confirmation and Secondary Assay for Modulators of Hemoglobin Beta Chain Splicing at IVS2 705 locus (AID 930; active means well fitted curve in the direction sought with a large enough effect; an effect the other way counts as inactive or inconclusive;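 further: HeLa cells stably expressing the EGFP-705 splicing reporter; GFP fluorescence per well restored by corrected splicing of the IVS2-705 intron in EGFP; % of control where 0% means no effect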); conditions: HeLa EGFP-705 splicing reporter, GFP fluorescence, 48 h; series mostly up to 38.3 µM
How it was run: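 Assay measures total GFP intensity per well in HeLa EGFP-705 cells after 2 days with compound; mis-splicing normally truncates EGFP, so fluorescence indicates corrected splicing.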

[13] = molecular target: Ubiquitin carboxyl-terminal hydrolase 1 (Homo sapiens) (UniProt O94782); assay: Inhibitors of USP1/UAF1: Pilot qHTS (AID 504865; active means well fitted curve in the direction sought with a large enough effect; an effect the other way counts as inactive or inconclusive;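 further: rhodamine fluorescence freed from ubiquitin-rhodamine substrate followed over time; top concentration of the series differs between compounds; on the % scale 0 is the no-effect control and ±100 the full control effect; nearly all actives have a fitted effect of over 35% in size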); conditions: purified USP1/UAF1, Ub-rhodamine cleavage fluorescence; series mostly up to 54.9 µM
Sequence of Ubiquitin carboxyl-terminal hydrolase 1 (Homo sapiens) (O94782 whole entry, looked up): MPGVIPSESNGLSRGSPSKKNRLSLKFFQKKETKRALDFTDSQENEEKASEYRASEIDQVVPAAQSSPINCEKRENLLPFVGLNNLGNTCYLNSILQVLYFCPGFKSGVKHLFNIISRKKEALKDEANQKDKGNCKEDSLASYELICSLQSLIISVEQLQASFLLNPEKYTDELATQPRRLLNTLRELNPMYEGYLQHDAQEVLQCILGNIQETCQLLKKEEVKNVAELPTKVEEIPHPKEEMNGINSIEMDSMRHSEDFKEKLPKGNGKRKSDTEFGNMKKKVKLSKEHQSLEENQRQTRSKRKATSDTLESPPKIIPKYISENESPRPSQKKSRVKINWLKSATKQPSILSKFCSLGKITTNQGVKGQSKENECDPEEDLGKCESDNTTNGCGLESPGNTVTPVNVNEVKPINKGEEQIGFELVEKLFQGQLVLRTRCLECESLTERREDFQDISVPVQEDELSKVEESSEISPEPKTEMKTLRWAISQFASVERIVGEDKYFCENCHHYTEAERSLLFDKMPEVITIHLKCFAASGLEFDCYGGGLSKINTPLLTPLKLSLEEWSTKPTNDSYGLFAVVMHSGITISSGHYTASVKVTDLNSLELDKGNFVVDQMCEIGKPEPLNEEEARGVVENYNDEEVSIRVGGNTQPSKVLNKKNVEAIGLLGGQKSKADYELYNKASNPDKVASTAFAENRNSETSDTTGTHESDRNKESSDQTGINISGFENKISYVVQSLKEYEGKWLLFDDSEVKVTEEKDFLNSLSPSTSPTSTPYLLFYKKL
How it was run: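 Deubiquitinase activity followed as kinetic rhodamine fluorescence release from 150 nM Ub-Rho. 1 nM USP1/UAF1 with compound, after 15 min room-temperature preincubation, in HEPES pH 7.8 buffer containing TCEP, EDTA, BSA and Tween-20.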

[14] = qHTS Assay for Identification of Small Molecule Agonists for Hypoxia Response Element Signaling Pathway (AID 914; active means well fitted activation curve with a large enough effect in the signal ratio, with a control signal flat, not every such curve was filed as active; the % refers to the signal ratio; further: % of control where 0% means no effect); conditions: ME-180 (cervical carcinoma) HRE-bla reporter, beta-lactamase ratio, CoCl2, 17 h; activation: stronger effect = higher value
How it was run: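 Compounds in a titration series were added to ME-180 reporter cells alongside an EC50 level of CoCl2. After 17 hours, beta-lactamase activity was read as the 460nm/530nm emission ratio of CCF4, giving AC50 values.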

[15] = molecular target: Cytochrome P450 3A4 (Homo sapiens) (UniProt P08684); assay: qHTS Assay for Activators of Cytochrome P450 3A4 (AID 885; active means well fitted curve in the direction sought with a large enough effect; an effect the other way counts as inactive or inconclusive; further: nearly all actives have a fitted effect of over 65% in size; further: potency means the concentration at half of the fitted maximal effect); conditions: recombinant CYP3A4, Luciferin-PPXE luminescence, 60 min; series mostly up to 57.1 µM
How it was run: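 Signal was normalized against complete inhibition by 57 uM ketoconazole. The reaction used 20nM CYP3A4 with 25uM Luciferin-PPXE, 10-min compound preincubation and a 60-min NADPH-supported step at RT.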

Row | SMILES | Potency [1] [µM] | activity change, negative = inhibition [2] [%] | activity change, negative = inhibition [3] [%] | Potency [4] [µM] | Potency [5] | Potency [6] | Potency [7] | outcome [8] | activity, negative = inhibition [9] [%] | Potency [10] [µM] | Potency [11] | outcome [12] | Potency [13] | activation [14] [%] | Potency [15]
1 | N#Cc1cccc(NC(=O)N2CC3(CCN(C(=O)c4cnccn4)CC3)C2)c1 | > 11.4 | -10.3 | 14.6 | > 46 | inactive | inactive | inactive | inactive |  |  |  |  |  |  | 
2 | O=S(=O)(c1ccccc1)N1CCC2(CCCN(c3ccncc3)C2)CC1 | > 11.4 | 22.1 |  | > 46 | inactive | inactive |  | inactive | 9.67 |  |  |  |  |  | 
3 | O=C(Oc1ccccc1)N1CCC2(CC1)CCN(c1ccccn1)CC2 | > 11.4 | -11.8 |  | > 46 | inactive | inactive | inactive | inactive | -7.33 |  |  |  |  |  | 
4 | O=S(=O)(c1ccccc1)N1CCC2(CCCN(Cc3ccccc3)C2)CC1 | > 11.4 | 10.9 |  | > 46 | inactive | inactive |  | inactive | 5.57 |  |  |  |  |  | 
5 | CN(C)Cc1ccccc1-c1cncnc1Nc1ccc(F)cc1 | > 11.4 | 18.9 |  | > 46 | inactive | inactive |  | inactive | 15.8 | > 46 | inactive | inactive | inactive |  | 
6 | CS(=O)(=O)N1CCC2(CCN(Cc3ccc(C#N)cc3)CC2)CC1 | > 11.4 | 3.08 |  |  | inactive | inactive |  | inactive | 3.96 |  |  |  |  |  | 
7 | O=C(c1cc(C(F)(F)F)cc(C(F)(F)F)c1)N1CCC2(CCCN(c3ccccn3)C2)CC1 | > 11.4 | 10.7 |  | > 46 | inactive | inactive |  | inactive | -14.7 |  |  |  |  | 2.81 | 
8 | O=C(Nc1ccccc1)N1CCCC2(CCN(C(=O)c3cccc(F)c3)CC2)C1 | > 11.4 | -6.89 |  | > 46 | inactive |  |  | inactive | -6.85 |  |  |  |  |  | 
9 | COCCn1c(=O)c(-c2cccs2)nc2cnc(OCc3ccccc3)nc21 | > 11.4 | 2.42 | 4.34 | > 46 | inactive |  |  | inactive |  | > 9.22 |  |  |  |  | inactive
10 | N#Cc1ccc(CN2CC3(CCN(C(=O)c4ccncc4)CC3)C2)cc1 | > 11.4 | 9.93 |  |  | inactive | inactive |  | inactive | 6.61 |  |  |  |  |  | inactive
11 | O=C(Oc1ccccc1)N1CCC[C@@]2(CCN(c3ccccc3)C2)C1 | > 11.4 | -15.6 |  | > 46 | inactive | inactive |  | inactive | -1.51 |  |  |  |  |  | 
12 | c1cncc(-c2nc(NCCN3CCOCC3)c3ccccc3n2)c1 | > 11.4 | -8.53 | 7.81 | > 46 | inactive | inactive | 7.94 µM (active) | inactive |  | > 46 | inactive |  |  |  | inactive
13 | Cc1noc(C)c1C(=O)N1CCC2(CC1)CCN(C(c1ccccc1)c1ccccc1)CC2 | > 11.4 | -6.81 |  | > 46 | inactive |  |  | inactive | 10.1 |  |  |  |  | -2.4 | 
14 | O=C(c1cccc(F)c1)N1CCC2(CC1)CCN(c1ccccn1)CC2 | > 11.4 | -6.05 |  | > 46 | inactive | inactive | inactive | inactive | -4.99 |  |  |  |  |  | 3.16 µM (active)
15 | COc1ccc(C(=O)N2CCC3(CCCN(Cc4nccs4)C3)CC2)cc1 | > 11.4 | -4.03 |  | > 46 | inactive | inactive |  | inactive | -4.62 |  |  |  |  |  | inactive
16 | O=C(c1ccncc1)N1CCC2(CCCN(c3ncccn3)C2)CC1 | > 11.4 | -5.83 |  | > 46 | inactive | inactive |  | inactive | 5.19 |  |  |  |  |  | 
17 | Cn1cccc1C(=O)N1CCC2(CCCN(Cc3nccs3)C2)CC1 | > 11.4 | -3.56 |  | > 46 | inactive | inactive |  | inactive | -8.95 |  |  |  |  |  | 
18 | O=C(c1cnccn1)N1CCC2(CC1)CN(Cc1ccccc1)C2 | > 11.4 | -15.8 |  | > 46 | inactive | inactive |  | inactive | 2.48 |  |  |  |  | 6.71 | 
